From PubChem BioAssay (NCATS) come the findings set out here.

In test [1] the target is Nicotinamide N-methyltransferase (Homo sapiens) (UniProt P40261). The test can be described thus: Confirmatory Screen for Target Class Profiling of Small Molecule Inhibitors of Methyltransferases (AID 1745852). The settings on record: MTase-Glo luminescence, SAH detection, recombinant enzyme; measured here: NNMT max response; stronger effect = lower value.
The target of test [2] is Phenylethanolamine N-methyltransferase (Homo sapiens) (UniProt P11086). The description is as above. The settings on record: MTase-Glo luminescence, SAH detection, recombinant enzyme; measured here: PNMT max response; stronger effect = lower value.
Sequence of Phenylethanolamine N-methyltransferase (Homo sapiens) (P11086 whole entry, looked up): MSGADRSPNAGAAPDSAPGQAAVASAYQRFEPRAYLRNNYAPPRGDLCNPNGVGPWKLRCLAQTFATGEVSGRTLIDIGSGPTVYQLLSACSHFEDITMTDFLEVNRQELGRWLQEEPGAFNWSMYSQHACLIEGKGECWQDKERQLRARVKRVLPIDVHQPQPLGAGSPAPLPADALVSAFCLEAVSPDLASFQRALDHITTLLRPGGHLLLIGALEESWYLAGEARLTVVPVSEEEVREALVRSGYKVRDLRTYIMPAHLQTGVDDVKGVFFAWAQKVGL
Test [3] has as its target Metallo-beta-lactamase type 2 (Klebsiella pneumoniae) (UniProt C7C422). Kind of test: qHTS to identify inhibitors of the New Delhi Metallo-beta-lactamase (NDM): assay validation screen against the NCATS LOPAC Collection (AID 1794843).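 Note: nitrocefin turnover by NDM-1 measured as 485 nm absorbance at plateau; % is set by controls: 0 for no effect and ±100 for the full control effect.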 The conditions noted are these: NDM-1 enzyme, nitrocefin hydrolysis, absorbance 485 nm; series mostly up to 38.4 µM. The essentials: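 Nitrocefin hydrolysis (50 uM substrate stock) by NDM-1, 2 nM final, was followed by 485 nm absorbance after compound preincubation; buffer was 50 mM HEPES pH 7.0, 1 uM ZnSO4, 0.01% Tween20.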
On the technique in general: In qHTS, concentration-response curves come from the screen itself.

Test [4] addresses Glutathione peroxidase 1 (Homo sapiens) (UniProt P07203). The test can be described thus: Primary qHTS Assay for Inhibitors of Recombinant Selenoprotein Glutathione Peroxidase 1 (GPX1) (AID 1845191). Note: nearly all actives have a fitted effect of over 65% in size. The conditions noted are these: recombinant GPX1, GR-coupled NADPH fluorescence, 15 min; series mostly up to 48.8 µM. The essentials: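 NADPH consumption tracked by fluorescence at 340/450 nm between t=0 and t=15 min, room temperature. Final mix: 10 nM GPX1, 100 nM glutathione reductase, 1 mM GSH, 0.5 mM NADPH, 0.5 mM cumene hydroperoxide, 0.01% BSA; 30 min compound–enzyme preincubation.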

The target in test [5] is Phospholipid hydroperoxide glutathione peroxidase GPX4 (Homo sapiens) (UniProt P36969). The test can be described thus: Primary qHTS Assay for Inhibitors of Recombinant Selenoprotein Glutathione Peroxidase 4 (GPX4) (AID 1845192). Note: nearly all actives have a fitted effect of over 65% in size. The settings on record: recombinant GPX4, GR-coupled NADPH fluorescence, 15 min; series mostly up to 50 µM. Put shortly: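 NADPH consumption followed by fluorescence at 340/450 nm, t=0 and after 15 min at room temperature. Reaction started with cumene hydroperoxide (0.5 mM final) after 30 min compound–GPX4 preincubation; final 200 nM GPX4, 100 nM GR, 1 mM GSH, 0.5 mM NADPH.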
Sequence of Phospholipid hydroperoxide glutathione peroxidase GPX4 (Homo sapiens) (P36969 whole entry, looked up): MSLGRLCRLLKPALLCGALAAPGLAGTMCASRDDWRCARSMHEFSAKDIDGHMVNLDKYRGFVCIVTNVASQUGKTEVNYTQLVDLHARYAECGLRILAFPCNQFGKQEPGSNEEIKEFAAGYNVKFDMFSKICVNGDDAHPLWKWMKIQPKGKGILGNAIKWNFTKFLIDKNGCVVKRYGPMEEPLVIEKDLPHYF

Test [6] in a line: Viability counterscreen for antagonist of constitutive androstane receptor (CAR) against the NCATS DSHEA and TCM libraries (AID 1794837).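 Note: compound exposure lasted 24 h before viability reading; 0% is about no effect.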 The conditions noted are these: CAR reporter cell line viability counterscreen, qHTS; series mostly up to 40 µM. The essentials: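 Cells: HepG2 line carrying CYP2B6 reporter and hCAR, seeded and attached 5 h. Then pin-transferred test substances plus agonist CITCO at 48 uM final; 24 h incubation; fluorogenic viability reagent, 1 h.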

Test [7] in a line: Viability counterscreen for agonist of constitutive androstane receptor (CAR) against the NCATS DSHEA and TCM libraries (AID 1794838). Note: 0% is about no effect. The settings on record: HepG2 cell viability counterscreen, CAR agonist assay, co-treated with 0.75 µM CAR antagonist; series mostly up to 40 µM. The essentials:
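Cell health was measured as CellTiter-Fluor signal in HepG2-CYP2B6-hCAR cells treated for 24 h with substances alongside the hCAR antagonist PK11195 (0.75 uM final).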
On the technique in general: A counterscreen serves to expose hits that act by an unwanted route or on another target.

Test [8] deals with Nuclear receptor subfamily 1 group I member 3 (Homo sapiens) (UniProt Q14994). The test can be described thus: Primary qHTS for agonist of constitutive androstane receptor (CAR) against the NCATS DSHEA and TCM libraries (AID 1794839).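 Note: HepG2 cells expressing human CAR with a CYP2B6 reporter plus PK11195 antagonist; luciferase reporter luminescence read with ONE-Glo; 0% is about no effect.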 The conditions noted are these: CAR agonist reporter cells, qHTS luminescence, CAR antagonist co-added at 0.75 µM; series mostly up to 40 µM. The essentials: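 qHTS, agonist mode: HepG2-CYP2B6-hCAR, 2,500 cells/well, 5 h attach; cpds + PK11195 0.75 µM final; 24 h, 37 °C, 5% CO2. Readouts: CellTiter-Fluor (405/540 nm), then ONE-Glo luminescence.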
Sequence of Nuclear receptor subfamily 1 group I member 3 (Homo sapiens) (Q14994 whole entry, looked up): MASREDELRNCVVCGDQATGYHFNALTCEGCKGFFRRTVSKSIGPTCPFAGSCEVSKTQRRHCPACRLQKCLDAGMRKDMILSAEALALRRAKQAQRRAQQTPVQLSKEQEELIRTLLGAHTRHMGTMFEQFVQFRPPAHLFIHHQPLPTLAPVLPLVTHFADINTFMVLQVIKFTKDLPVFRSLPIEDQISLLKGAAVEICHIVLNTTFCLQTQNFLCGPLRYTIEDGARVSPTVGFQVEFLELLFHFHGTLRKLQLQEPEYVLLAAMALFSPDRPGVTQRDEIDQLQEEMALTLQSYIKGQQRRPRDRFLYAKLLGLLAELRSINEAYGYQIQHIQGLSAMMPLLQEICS

The nature of test [9]: HepG2 viability counterscreen (readout 2: ATP content) against the NCATS DSHEA and TCM libraries (AID 1794840). Note: 0% is about no effect. The conditions noted are these: ATP content luminescence; series mostly up to 27.3 µM. Put shortly:
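Same wells read twice: first fluorescence from cleaved GF-AFC substrate (25 uM final, 30 min, 37C) for live-cell protease, then CellTiter-Glo luminescence after 30 min at room temperature for ATP. HepG2 cells were exposed ~24 h to substances.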

Test [10] has as its target Cytochrome P450 3A4 (Homo sapiens) (UniProt P08684). Kind of test: qHTS for inhibitors of CYP3A4 against the NCATS DSHEA and TCM libraries (AID 1919971).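 Note: % is set by controls: 0 for no effect and ±100 for the full control effect; inhibition lowers luminescence from luciferin made by CYP3A4.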 The conditions noted are these: recombinant CYP3A4 enzyme activity, luminescence qHTS; series mostly up to 34.1 µM. The essentials: (§1)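 Concentration-response screening with isoform-matched pro-luciferin substrates. The CYP reaction was initiated by NADPH regenerating solution and ran 30-45 min in darkness at room temperature.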

In test [11] the target is Cytochrome P450 2D6 (Homo sapiens) (UniProt P10635). The test can be described thus: qHTS for inhibitors of CYP2D6 against the NCATS DSHEA and TCM libraries (AID 1919972). Note: % is set by controls: 0 for no effect and ±100 for the full control effect. The settings on record: CYP2D6 enzymatic inhibition, luminescence qHTS; series mostly up to 34.1 µM. The essentials:
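CYP2D6 enzyme with pro-luciferin substrate in manufacturer buffer (typically 100 mM KPO4), preincubated 15 min RT with substances (most at 19.5 nM upward); NADPH regeneration system (1x) started 30–45 min RT reaction; P450-Glo luminescence read after 30 min; quinidine as intraplate control.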

Test [12] concerns the target Cytochrome P450 2C9 (Homo sapiens) (UniProt P11712). The test can be described thus: qHTS for inhibitors of CYP2C9 against the NCATS DSHEA and TCM libraries (AID 1919973).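 Note: luminogenic pro-luciferin CYP2C9 substrate turned into luciferin with NADPH regeneration; % is set by controls: 0 for no effect and ±100 for the full control effect.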 The settings on record: recombinant CYP2C9 enzyme activity, luminescence; series mostly up to 34.1 µM. Put shortly: as §1
Test [13] is described as follows: KB-3-1 P-gp reporter qHTS against the NCATS DSHEA and TCM libraries (AID 1919975). Note: 0% is about no effect. The settings on record: KB-3-1 parental cells, CellTiter-Glo luminescence viability, 72 h; series mostly up to 26.1 µM. Put shortly:
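KB-3-1 parental line, 1536-well qHTS: cells seeded, ~4 h attachment, pintool compound addition, ~72 h at 37C, then CellTiter-Glo, 30 min RT, luminescence. Concentration-response format.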

The nature of test [14]: qHTS Counterscreen for compound interference against the NCATS DSHEA and TCM libraries (AID 1919978).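 Note: compounds preincubated with 1 µM D-luciferin or buffer before detection reagent; % of control where 0% means no effect.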 The conditions noted are these: firefly luciferase detection reagent interference, luminescence. Put shortly:
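Compounds, titrated from 19.5 nM to 39.8 uM final, were pinned onto 1 uM D-luciferin or plain 100 mM potassium phosphate. After 15 min at room temperature, luciferin detection reagent was added for 30 min before the luminescence read.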

A short description of test [15]: Dual reporter qHTS for agonist of Pregnane X Receptor (hPXR) against the NCATS DSHEA and TCM libraries: Fluorescence readout (AID 1920058). Note: 0% is about no effect. The settings on record: PXR dual reporter cells; series mostly up to 40 µM. Put shortly:
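Cells were plated at 2000 per well and allowed to attach for 5 h. Test substances were pinned in and incubated roughly 24 h. CellTiter-Fluor was then added and fluorescence measured after 1 h.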

Records with an inconclusive call do not appear. Calls of active or inactive are those of the source. Calls come from the whole dose curve; as a rule, active = well fitted curve in the direction sought with a large enough effect; inconclusive = small, poorly fitted or top-dose-only effect, or another doubt; inactive = no such curve, though single readings can be large; an effect the other way counts as inactive or inconclusive.

Sequence of Nicotinamide N-methyltransferase (Homo sapiens) (P40261 whole entry, looked up): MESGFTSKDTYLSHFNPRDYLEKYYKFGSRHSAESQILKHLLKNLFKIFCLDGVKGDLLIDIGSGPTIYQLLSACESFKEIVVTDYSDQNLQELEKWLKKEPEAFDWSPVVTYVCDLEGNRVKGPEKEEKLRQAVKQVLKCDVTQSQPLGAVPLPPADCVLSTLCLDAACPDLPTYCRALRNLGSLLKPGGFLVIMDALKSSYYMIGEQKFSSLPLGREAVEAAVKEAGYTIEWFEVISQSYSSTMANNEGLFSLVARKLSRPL
Sequence of Metallo-beta-lactamase type 2 (Klebsiella pneumoniae) (C7C422 whole entry, looked up): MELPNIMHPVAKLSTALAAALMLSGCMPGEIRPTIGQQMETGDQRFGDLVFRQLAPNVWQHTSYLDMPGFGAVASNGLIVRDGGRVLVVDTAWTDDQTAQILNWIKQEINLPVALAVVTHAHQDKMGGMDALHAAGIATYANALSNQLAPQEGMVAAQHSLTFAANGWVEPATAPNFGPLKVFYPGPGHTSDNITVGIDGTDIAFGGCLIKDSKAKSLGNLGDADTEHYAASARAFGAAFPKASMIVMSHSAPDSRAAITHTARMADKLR
Sequence of Glutathione peroxidase 1 (Homo sapiens) (P07203 whole entry, looked up): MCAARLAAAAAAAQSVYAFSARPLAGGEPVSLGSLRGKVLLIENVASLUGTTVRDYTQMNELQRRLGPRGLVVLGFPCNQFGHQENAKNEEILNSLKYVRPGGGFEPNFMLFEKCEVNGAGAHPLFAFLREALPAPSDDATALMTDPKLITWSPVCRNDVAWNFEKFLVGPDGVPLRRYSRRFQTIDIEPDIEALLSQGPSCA
Sequence of Cytochrome P450 2D6 (Homo sapiens) (P10635 whole entry, looked up): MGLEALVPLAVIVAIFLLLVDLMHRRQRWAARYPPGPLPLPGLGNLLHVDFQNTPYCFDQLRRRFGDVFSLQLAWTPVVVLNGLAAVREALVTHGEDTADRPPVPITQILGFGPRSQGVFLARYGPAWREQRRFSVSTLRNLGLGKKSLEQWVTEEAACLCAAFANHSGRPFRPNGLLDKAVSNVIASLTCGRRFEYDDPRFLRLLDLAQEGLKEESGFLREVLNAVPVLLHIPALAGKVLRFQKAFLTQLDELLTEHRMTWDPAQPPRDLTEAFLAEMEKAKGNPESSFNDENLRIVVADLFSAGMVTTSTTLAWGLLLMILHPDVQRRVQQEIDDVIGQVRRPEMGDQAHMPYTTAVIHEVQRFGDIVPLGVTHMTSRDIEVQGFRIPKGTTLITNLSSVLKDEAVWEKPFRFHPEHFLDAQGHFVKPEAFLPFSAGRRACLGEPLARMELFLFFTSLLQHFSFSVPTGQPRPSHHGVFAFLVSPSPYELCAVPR
Sequence of Cytochrome P450 2C9 (Homo sapiens) (P11712 whole entry, looked up): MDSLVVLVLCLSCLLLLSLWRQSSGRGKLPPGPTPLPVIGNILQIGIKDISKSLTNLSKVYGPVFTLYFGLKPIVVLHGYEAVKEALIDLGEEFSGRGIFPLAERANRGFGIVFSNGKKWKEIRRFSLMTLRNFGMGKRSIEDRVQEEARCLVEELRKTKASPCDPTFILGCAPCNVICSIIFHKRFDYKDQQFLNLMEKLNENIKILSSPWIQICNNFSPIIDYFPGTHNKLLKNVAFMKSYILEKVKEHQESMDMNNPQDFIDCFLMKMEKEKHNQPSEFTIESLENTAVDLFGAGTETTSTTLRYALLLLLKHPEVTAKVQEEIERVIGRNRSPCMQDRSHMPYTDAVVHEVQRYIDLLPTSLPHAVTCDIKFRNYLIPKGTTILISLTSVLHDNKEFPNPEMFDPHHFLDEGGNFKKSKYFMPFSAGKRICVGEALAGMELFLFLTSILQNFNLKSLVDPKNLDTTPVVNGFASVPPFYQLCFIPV
Sequence of Cytochrome P450 3A4 (Homo sapiens) (P08684 whole entry, looked up, canonical isoform): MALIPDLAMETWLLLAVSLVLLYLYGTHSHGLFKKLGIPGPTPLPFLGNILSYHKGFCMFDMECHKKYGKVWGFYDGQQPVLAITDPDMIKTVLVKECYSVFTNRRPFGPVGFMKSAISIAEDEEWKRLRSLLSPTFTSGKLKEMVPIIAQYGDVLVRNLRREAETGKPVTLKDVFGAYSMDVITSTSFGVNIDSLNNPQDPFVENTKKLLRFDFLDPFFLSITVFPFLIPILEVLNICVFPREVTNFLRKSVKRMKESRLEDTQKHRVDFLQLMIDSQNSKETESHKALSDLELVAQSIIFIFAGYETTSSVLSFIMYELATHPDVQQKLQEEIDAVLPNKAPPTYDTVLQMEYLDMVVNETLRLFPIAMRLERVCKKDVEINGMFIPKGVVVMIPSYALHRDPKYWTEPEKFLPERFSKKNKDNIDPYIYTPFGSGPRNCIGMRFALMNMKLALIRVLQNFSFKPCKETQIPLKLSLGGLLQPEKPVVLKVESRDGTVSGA

As to `CCCc1c(-c2ccc(O)cc2)nn(-c2ccc(O)cc2)c1-c1ccc(O)cc1`, the activity in test [1] is -57.1%; in test [2], -22%. The Potency entry in [3], in test [4] and in test [5] was “inactive” in each case.
As for `Nc1ccc2c3c(cccc13)C(=O)NC2=O`, the activity in test [1] is -4.84%; in test [2], 2.54%. In addition, the Potency entry in test [3], in [4] and in [5] was “inactive” in each case.
`N=C(N)SCCc1cnc[nH]1`: the values for the activity in test [1] and in test [2] were -8.2% and -8.19%, respectively. Further, the Potency result in test [3], in [4] and in [5] was “inactive” in each case.
With `O=C(O)/C=C/c1ccc(O)c(O)c1`, the activity is -14.8% in test [1] and -0.851% in test [2]. In addition, the outcome in test [6], in [7], in test [8], in test [9], in [10] and in test [11] was “inactive” in each case. The outcome in test [12], in test [13] and in [15] was “inactive” throughout. Also, the Potency result in test [3], in [4] and in test [5] was “inactive” in each case. For the same compound, the max response in [14] is -3.07% (inactive).
On to `N#C/C(=C\c1ccc(O)c(O)c1)C(=O)NCCc1ccccc1`, for which the values for the activity in [1] and in test [2] were -37.9% and 0.462%, respectively. Further, the Potency entry in test [3], in [4] and in [5] was “inactive” throughout.
As to `CC[C@@H]1Cc2cc(O)ccc2C2=C1c1ccc(O)cc1C[C@H]2CC`, the results for the activity in [1] and in [2] were -26.8% and -50.4%, respectively. The Potency entry in test [4] and in test [5] was “inactive” in each case.
As for `C=C1C(=O)O[C@@H]2[C@H]3O[C@]3(C)CCC=C(C)CC[C@@H]12`, the Potency result in test [3], in test [4] and in test [5] was “inactive” each time.
For the compound `Nc1ncnc2c1nc(Br)n2C1OC2COP(=O)(O)O[C@@H]2C1O` (stereo partly drawn), the Potency entry in test [3], in test [4] and in test [5] was “inactive” each time.
Take `NCC(O)c1ccc(O)c(O)c1` (stereo not drawn): the Potency entry in test [3], in test [4] and in test [5] was “inactive” throughout.
In the case of `CCN(c1nc(N)c(C(=O)N=C(N)N)nc1Cl)C(C)C`, the Potency entry in test [3], in [4] and in [5] was “inactive” each time.
Regarding `NCCCCN`, the Potency result in test [3], in [4] and in [5] was “inactive” in each case.
With `C#CCn1c(=O)c2c(ncn2C)n(C)c1=O`, the Potency entry in [3], in test [4] and in [5] was “inactive” throughout.
With `NC(Cc1cccc(-c2ccccc2CP(=O)(O)O)c1)C(=O)O` (stereo not drawn), the Potency entry in test [3], in test [4] and in test [5] was “inactive” in each case.
On to `CC(=O)SC1CC2=CC(=O)CC[C@]2(C)C2CC[C@@]3(C)C(CC[C@@]34CCC(=O)O4)C12` (stereo partly drawn), for which the Potency entry in [3], in test [4] and in test [5] was “inactive” throughout.
With `CN(CC[C@@H](Oc1ccc(C(F)(F)F)cc1)c1ccccc1)CC(=O)O`, the Potency entry in test [3], in [4] and in test [5] was “inactive” each time.
As to `c1ccc2nc(C3=NCCN3)ccc2c1`, the Potency result in test [3], in [4] and in [5] was “inactive” throughout.
As for `Cc1ccc2c(c1)C(N1CCN(C)CC1)=Nc1cccnc1N2`, the Potency entry in test [3], in [4] and in test [5] was “inactive” throughout.
On to `Nc1ccc(N2C(=O)c3ccccc3C2=O)c(Cl)c1`, for which the Potency result in test [3], in test [4] and in test [5] was “inactive” each time.
For `CN1CCC2(CCN3CCc4c(oc5ccccc45)C3C2)N(C)C1=O` (stereo not drawn), the Potency result in test [3] and in test [4] was “inactive” throughout.
Take `COCc1nc2c([nH]1)c(=O)n(C)c(=O)n2CC(C)C`: the Potency entry in test [3], in [4] and in test [5] was “inactive” throughout.
Regarding `CC(=O)NNC(=O)N1Cc2ccccc2Oc2ccc(Cl)cc21`, the Potency entry in test [3], in test [4] and in [5] was “inactive” throughout.
